How the values were obtained:
RIVA [1] = assay: growth inhibition by drug plus 177Lu-lilotomab satetraxetan (1 - RLU/untreated control) (fraction); higher = stronger inhibition; conditions: 177Lu-lilotomab satetraxetan 0.5 ug/ml
In short: (§1)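 RIVA or U-2932 cells, untreated or pretreated 18 h with a radiolabelled anti-CD37 antibody conjugate (~600 MBq/mg; 0.5 µg/ml RIVA, 1 µg/ml U-2932), were washed and seeded at 3,000 cells/well on plates pre-printed with the Selleck Cambridge Cancer Compound library. Doses were 10/100 nM (RIVA) or 10/1,000 nM (U-2932). RealTime-Glo luminescence was read daily from day 3 after 1 h at 37°C. Growth inhibition is 1 − RLU/mean of 48 untreated no-drug wells per plate.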

U-2932 [2] = assay: growth inhibition by drug alone (1 - RLU/untreated control) (fraction); higher = stronger inhibition; conditions: 177Lu-lilotomab satetraxetan 0 ug/ml
In short: as §1

RIVA [3] = assay: as above; conditions: 177Lu-lilotomab satetraxetan 0 ug/ml
In short: as §1

U-2932 [4] = assay: growth inhibition by drug plus 177Lu-lilotomab satetraxetan (1 - RLU/untreated control) (fraction); higher = stronger inhibition; conditions: 177Lu-lilotomab satetraxetan 1 ug/ml
In short: as §1

Compound	growth inhibition by drug plus 177Lu-lilotomab satetraxetan (RIVA [1]; 100 nM, time (day): 5)	growth inhibition by drug plus 177Lu-lilotomab satetraxetan (RIVA [1]; 100 nM, time (day): 6)	growth inhibition by drug alone (U-2932 [2]; 10 nM, time (day): 3)	growth inhibition by drug alone (U-2932 [2]; 10 nM, time (day): 4)	growth inhibition by drug alone (U-2932 [2]; 10 nM, time (day): 5)	growth inhibition by drug alone (U-2932 [2]; 10 nM, time (day): 6)	growth inhibition by drug alone (U-2932 [2]; 1000 nM, time (day): 3)	growth inhibition by drug alone (U-2932 [2]; 1000 nM, time (day): 4)	growth inhibition by drug alone (U-2932 [2]; 1000 nM, time (day): 5)	growth inhibition by drug alone (U-2932 [2]; 1000 nM, time (day): 6)	growth inhibition by drug alone (RIVA [3]; 10 nM, time (day): 3)	growth inhibition by drug alone (RIVA [3]; 10 nM, time (day): 4)	growth inhibition by drug alone (RIVA [3]; 10 nM, time (day): 5)	growth inhibition by drug alone (RIVA [3]; 10 nM, time (day): 6)	growth inhibition by drug alone (RIVA [3]; 100 nM, time (day): 3)	growth inhibition by drug alone (RIVA [3]; 100 nM, time (day): 4)	growth inhibition by drug alone (RIVA [3]; 100 nM, time (day): 5)	growth inhibition by drug alone (RIVA [3]; 100 nM, time (day): 6)	growth inhibition by drug plus 177Lu-lilotomab satetraxetan (U-2932 [4]; 10 nM, time (day): 3)	growth inhibition by drug plus 177Lu-lilotomab satetraxetan (U-2932 [4]; 10 nM, time (day): 4)	growth inhibition by drug plus 177Lu-lilotomab satetraxetan (U-2932 [4]; 10 nM, time (day): 5)	growth inhibition by drug plus 177Lu-lilotomab satetraxetan (U-2932 [4]; 10 nM, time (day): 6)	growth inhibition by drug plus 177Lu-lilotomab satetraxetan (U-2932 [4]; 1000 nM, time (day): 3)	growth inhibition by drug plus 177Lu-lilotomab satetraxetan (U-2932 [4]; 1000 nM, time (day): 4)	growth inhibition by drug plus 177Lu-lilotomab satetraxetan (U-2932 [4]; 1000 nM, time (day): 5)	growth inhibition by drug plus 177Lu-lilotomab satetraxetan (U-2932 [4]; 1000 nM, time (day): 6)	growth inhibition by drug plus 177Lu-lilotomab satetraxetan (RIVA [1]; 10 nM, time (day): 3)	growth inhibition by drug plus 177Lu-lilotomab satetraxetan (RIVA [1]; 10 nM, time (day): 4)	growth inhibition by drug plus 177Lu-lilotomab satetraxetan (RIVA [1]; 10 nM, time (day): 5)	growth inhibition by drug plus 177Lu-lilotomab satetraxetan (RIVA [1]; 10 nM, time (day): 6)	growth inhibition by drug plus 177Lu-lilotomab satetraxetan (RIVA [1]; 100 nM, time (day): 3)	growth inhibition by drug plus 177Lu-lilotomab satetraxetan (RIVA [1]; 100 nM, time (day): 4)
CC(C)C[C@H](NC(=O)CNC(=O)c1cc(Cl)ccc1Cl)B1OC(=O)C(CC(=O)O)(CC(=O)O)O1	0.698	0.645	–	–	–	–	–	–	–	–	–	–	–	–	–	–	–	–	–	–	–	–	–	–	–	–	–	–	–	–	–	–
COc1cccc2c1C(=O)c1c(O)c3c(c(O)c1C2=O)C[C@@](O)(C(=O)CO)C[C@@H]3O[C@H]1C[C@H](N)[C@H](O)[C@H](C)O1 [Doxorubicin (Adriamycin)]	0.952	0.968	0.258	0.293	0.356	0.433	0.974	0.983	0.986	0.988	0.198	0.324	0.365	0.391	0.62	0.794	0.872	0.915	0.422	0.492	0.589	0.687	0.979	0.986	0.989	0.99	0.831	0.879	0.909	0.933	0.869	0.928
CCN(CC)CCOc1ccc(Nc2ncc3cc(-c4c(Cl)cccc4Cl)c(=O)n(C)c3n2)cc1	0.405	0.287	0.107	0.071	0.00536	-0.00834	0.719	0.785	0.78	0.774	-0.00347	0.00881	-0.0667	-0.267	0.458	0.461	0.386	0.22	0.0115	0.0427	0.0614	0.118	0.958	0.972	0.981	0.984	0.458	0.527	0.536	0.546	0.495	0.473
O=c1oc2c(O)c(O)cc3c(=O)oc4c(O)c(O)cc1c4c23 [Ellagic acid]	0.402	0.388	-0.0386	-0.0333	-0.0157	0.0286	-0.0768	-0.0331	-0.0763	-0.143	-0.12	-0.115	-0.166	-0.332	-0.107	-0.127	-0.152	-0.219	-0.0253	-0.00558	0.0162	0.137	-0.104	-0.00651	0.0116	0.067	0.371	0.481	0.517	0.531	0.323	0.399
